Experimental data reported in PubChem BioAssay (NCATS).
Inconclusive results are not listed. Where a call stands in place of a potency, no number is given. Active and inactive are the calls of the source. Calls come from the whole dose curve; as a rule, active = well fitted inhibition curve with a large enough effect; inconclusive = small, poorly fitted or top-dose-only effect; inactive = flat fitted curve, though single readings scatter.

tested on: CP203; assay: qHTS profiling for inhibitors of Plasmodium falciparum proliferation (AID 504749); note: nearly all actives have a fitted effect of over 60% in size; conditions: P. falciparum in erythrocytes, SYBR Green DNA, 72 h; series mostly up to 28.7 µM
Method in brief: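 Parasite proliferation within erythrocytes, 72 h exposure. Endpoint: SYBR Green I fluorescence after overnight lysis at room temperature. Controls: 0.29 uM artemisinin, DMSO.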
Potency is the fitted concentration of half-maximal effect.

Structure (SMILES) | Potency
CN(C)CCCSc1ccccc1NC(=O)/C=C/c1ccccc1 | inactive
O.O.O.O.O.O.O.O=S(=O)([O-])[O-].[Co+2] | 6.75 µM (active)
CN1C(C(=O)Nc2ccccn2)C(=O)c2sc(Cl)cc2S1(=O)=O (centres undefined) | inactive
c1ccc2c(c1)OCC(CN1CCCCC1)O2 (centres undefined) | inactive
COc1ccc(C(=O)c2ccc(C)cc2)c(O)c1 | inactive
N=C(N)c1ccc(/C=C/c2ccc(C(=N)N)cc2O)cc1 | 15.1 µM (active)
CCCOc1cc(N)ccc1C(=O)OCCN(CC)CC | inactive
Cc1ncc[nH]1 | inactive
C[C@]12CCC(=O)C[C@@H]1CC[C@@H]1[C@@H]2CC[C@]2(C)C=CC[C@@H]12 | inactive
CN(C)C(=O)CCSC(SCCC(=O)O)c1cccc(/C=C/c2ccc3ccc(Cl)cc3n2)c1 (centres undefined) | inactive
CC(=O)Nc1ccc(NC(=S)NC(=O)c2ccc(C(C)(C)C)cc2)cc1 | inactive
COc1cc(C)c(/C=C/C(C)=C/C=C/C(C)=C/C(=O)O)c(C)c1C | inactive
O=P(O)(O)OP(=O)(O)O | inactive
CCOC(=O)C1=C(COCCN)NC(C)=C(C(=O)OC)C1c1ccccc1Cl (centres undefined) | inactive
COc1ccc2c(=O)c(C)c(-c3ccccc3)oc2c1CN(C)C | inactive
Cc1c(C)c2c(c(C)c1OC(=O)CCC(=O)O)CC[C@@](C)(CCC[C@H](C)CCC[C@H](C)CCCC(C)C)O2 | inactive
CCCCO | inactive
C[C@H](CCCC(C)(C)O)[C@H]1CC[C@H]2[C@@H]3CC=C4C[C@@H](O)CC[C@]4(C)[C@H]3CC[C@]12C | inactive
O=C(CCCN1CCN2CCCC2C1)c1ccc(F)cc1 (centres undefined) | inactive
COC(=O)[C@@H](N)CS | inactive

Structure (SMILES) | Potency
O=C(O)CCC(=O)c1ccc(-c2ccccc2)cc1 | inactive
CC(C)=CCC/C(C)=C/C=C/C(C)=C/C=C/C(C)=C/C=C/C=C(C)/C=C/C=C(C)/C=C/C=C(\C)CCC=C(C)C | inactive
Cc1cc(-c2ccc(N=Nc3c(S(=O)(=O)O)cc4cc(S(=O)(=O)O)cc(N)c4c3O)c(C)c2)ccc1N=Nc1c(S(=O)(=O)O)cc2cc(S(=O)(=O)O)cc(N)c2c1O | inactive
C[C@H](N)C(=O)N[C@@H](C)P(=O)(O)O | inactive
Cc1ncc(C[n+]2csc(CCO)c2C)c(N)n1 | inactive
O=C(OCc1ccccc1)c1cccnc1 | inactive
CC(C)NCC(O)COc1ccccc1-n1cccc1 (centres undefined) | inactive
Nc1ccc(N=Nc2ccccc2)c(N)n1 | inactive
Cn1c(O)c(N=NC(N)=S)c2ccccc21 | inactive
CCCc1nc(C(C)(C)O)c(C(=O)OCc2oc(=O)oc2C)n1Cc1ccc(-c2ccccc2-c2nn[nH]n2)cc1 | inactive
CC(=O)Oc1cccc2c1C(=O)c1c(OC(C)=O)cc(C(=O)O)cc1C2=O | inactive
O=P(O)(O)OC[C@H](O)CO | inactive
C/C=C/C=C/C(=O)O | inactive
Cn1c(=O)c2c(ncn2CCOC(=O)C(C)(C)Oc2ccc(Cl)cc2)n(C)c1=O | inactive
Cc1cc(C(=O)NCCc2ccc(S(=O)(=O)NC(=O)NN3CCCCCC3)cc2)no1 | inactive
CCC(=O)c1ccc2c(c1)N(CCCN1CCN(CCO)CC1)c1ccccc1S2 | 15.1 µM (active)
O=C(OC1C[C@@H]2CC3C[C@H](C1)N2CC3=O)c1c[nH]c2ccccc12 (some centres undefined) | inactive
O=C(O)CC/C=C\CC[C@@H]1[C@@H](N2CCCCC2)[C@@H](O)C[C@@H]1OCc1ccc(-c2ccccc2)cc1 | inactive
CCN(CC)CCOc1ccc2nc(N(C)C)sc2c1 | inactive
